Common to all, as to conditions: mRNA level, 48 h; actives raise or lower the signal
Read-out in assay [1]: Bcl-2 (BAD) gene, BAD (gene 572)
As to the kind of experiment: LTEA_HepaRG_BAD: Life Technologies and Expression Analysis (LTEA) Assay for Bcl-2 (BAD) gene using HepaRG (AID 2283469). Summed up:
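Activity values reflect up- or down-regulation of BAD mRNA in human HepaRG hepatic cells treated 48 h in serum-free medium, with eight-point half-log dosing capped at 100 uM and 0.5% DMSO vehicle.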

Read-out in assay [2]: Bcl-2 (BAX) gene, BAX (gene 581)
The assay can be described thus: LTEA_HepaRG_BAX: Life Technologies and Expression Analysis (LTEA) Assay for Bcl-2 (BAX) gene using HepaRG (AID 2283470). Summed up: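 Gene expression measured by Fluidigm qRT-PCR with three housekeeping genes for normalisation. HepaRG cells, plated 48 h beforehand, treated 48 h at up to 100 uM (8-point, half-log) in 0.5% DMSO. Bidirectional fitting versus DMSO.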

Read-out in assay [3]: adenosine kinase (ADK) gene, ADK (gene 132)
As to the kind of experiment: LTEA_HepaRG_ADK: Life Technologies and Expression Analysis (LTEA) Assay for adenosine kinase (ADK) gene using HepaRG (AID 2283471). Put shortly:
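Following 48 h exposure of HepaRG cells in 0.5% DMSO (top concentration 100 uM, duplicate wells), ADK mRNA induction or suppression was measured by qRT-PCR, normalised to ACTB/GAPDH/POLR2A, and fitted bidirectionally relative to vehicle.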

Read-out in assay [4]: Alpha-fetoprotein (AFP) gene, AFP (gene 174)
The assay can be described thus: LTEA_HepaRG_AFP: Life Technologies and Expression Analysis (LTEA) Assay for Alpha-fetoprotein (AFP) gene using HepaRG (AID 2283472). Summed up:
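AFP transcript measured by TaqMan qRT-PCR with three housekeeping genes for normalization, after 48 h chemical treatment of HepaRG cells (top 100 uM, half-log steps, 0.5% DMSO). Gain or loss fitted against vehicle.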

Read-out in assay [5]: BCL2L11 (gene 10018)
As to the kind of experiment: LTEA_HepaRG_BCL2L11: Life Technologies and Expression Analysis (LTEA) Assay for Bcl-2 (BCL2L11) gene using HepaRG (AID 2283473). Summed up:
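Cells were plated, cultured 48 h, switched to serum-free induction medium, then dosed in duplicate for 48 h at eight half-log concentrations up to 100 uM. Lysates underwent RNA isolation and TaqMan qRT-PCR; gain or loss versus DMSO was fitted.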

Read-out in assay [6]: Apolipoprotein A-V (APOA5) gene, APOA5 (gene 116519)
The assay can be described thus: LTEA_HepaRG_APOA5: Life Technologies and Expression Analysis (LTEA) Assay for Apolipoprotein A-V (APOA5) gene using HepaRG (AID 2283474). Summed up: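 Human liver HepaRG cells are treated 48 h with test chemicals (100 uM top, half-log dilutions, 0.5% DMSO). APOA5 mRNA induction or loss is measured by qRT-PCR relative to vehicle.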

Read-out in assay [7]: Apoptosis regulator Bcl-2 (Homo sapiens) (UniProt P10415)
The assay can be described thus: LTEA_HepaRG_BCL2: Life Technologies and Expression Analysis (LTEA) Assay for Bcl-2 gene using HepaRG (AID 2283475). Put shortly:
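qRT-PCR of BCL2 transcript, normalized to three housekeeping genes (ACTB, GAPDH, POLR2A), after 48 h chemical exposure of HepaRG cells; concentrations top 100 uM with half-log dilutions, 0.5% DMSO vehicle, duplicates; changes up or down fitted relative to vehicle.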

Read-out in assay [8]: Bcl-2 (BID) gene, BID (gene 637)
As to the kind of experiment: LTEA_HepaRG_BID: Life Technologies and Expression Analysis (LTEA) Assay for Bcl-2 (BID) gene using HepaRG (AID 2283476). Put shortly:
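Duplicate 48 h treatments of HepaRG cells in serum-free induction medium spanned 100 uM downward in half-log steps, 0.5% DMSO. Transcript change quantified by qRT-PCR against three housekeeping genes, fitted up or down versus DMSO.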

Read-out in assay [9]: Caspase-3 (Homo sapiens) (UniProt P42574)
The assay can be described thus: LTEA_HepaRG_CASP3: Life Technologies and Expression Analysis (LTEA) Assay for cysteine-aspartic acid protease (CASP3) using HepaRG (AID 2283477). Put shortly: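 In HepaRG liver cells dosed for 48 h at up to 100 uM (eight-point, duplicate), CASP3 expression changes are scored by qRT-PCR. Activity is fitted in both directions with 0.5% DMSO as baseline.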

Read-out in assay [10]: Cytochrome P450 (CYP24A1), CYP24A1 (gene 1591)
The assay can be described thus: LTEA_HepaRG_CYP24A1: Life Technologies and Expression Analysis (LTEA) Assay for Cytochrome P450 (CYP24A1) using HepaRG (AID 2283478). Put shortly:
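Human liver HepaRG cultures receive each chemical for 48 h across an eight-point half-log series topping at 100 uM in 0.5% DMSO. Induction or suppression of CYP24A1 mRNA is scored relative to vehicle after housekeeping-gene normalization.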

Read-out in assay [11]: Cytochrome P450 (CYP1A2), CYP1A2 (gene 1544)
As to the kind of experiment: LTEA_HepaRG_CYP1A2: Life Technologies and Expression Analysis (LTEA) Assay for Cytochrome P450 (CYP1A2) using HepaRG (AID 2283479). Put shortly:
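Assesses CYP1A2 mRNA in human HepaRG liver cells after 48 h chemical exposure at up to 100 uM. Values come from qRT-PCR with bidirectional curve fitting relative to DMSO.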

Read-out in assay [12]: cysteine-aspartic acid protease (CASP8), CASP8 (gene 841)
The assay can be described thus: LTEA_HepaRG_CASP8: Life Technologies and Expression Analysis (LTEA) Assay for cysteine-aspartic acid protease (CASP8) using HepaRG (AID 2283480). Put shortly:
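Concentration-response in duplicate up to 100 uM (half-log steps, 0.5% DMSO) on differentiated HepaRG cultures for 48 h. Expression change of CASP8 mRNA is determined by TaqMan qRT-PCR with housekeeping-gene normalization.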

Read-out in assay [13]: Cytochrome P450 (CYP2B6), CYP2B6 (gene 1555)
The assay can be described thus: LTEA_HepaRG_CYP2B6: Life Technologies and Expression Analysis (LTEA) Assay for Cytochrome P450 (CYP2B6) using HepaRG (AID 2283481). Put shortly:
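Using 48 h treatment of HepaRG cells in serum-free induction medium, concentrations spanned half-log steps from 100 uM in 0.5% DMSO vehicle. CYP2B6 mRNA induction or loss is scored by qRT-PCR against DMSO.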

Read-out in assay [14]: Cytochrome P450 2C19 (Homo sapiens) (UniProt P33261)
As to the kind of experiment: LTEA_HepaRG_CYP2C19: Life Technologies and Expression Analysis (LTEA) Assay for CYP2C19 using HepaRG (AID 2283482). Put shortly:
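Human HepaRG liver cells received test chemicals for 48 h (highest 100 uM, half-log dilutions in 0.5% DMSO). CYP2C19 mRNA induction or loss is read by multiplexed qRT-PCR and fitted in both directions versus vehicle.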

Read-out in assay [15]: CYP2C8 (gene 1558)
As to the kind of experiment: LTEA_HepaRG_CYP2C8: Life Technologies and Expression Analysis (LTEA) Assay for CYP2C8 using HepaRG (AID 2283483). Put shortly: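 This is a transcriptional endpoint in HepaRG cultures: 48 h exposure, highest concentration 100 uM. CYP2C8 mRNA is quantified by TaqMan qRT-PCR.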

Read-out in assay [16]: CYP2E1 (gene 1571)
As to the kind of experiment: LTEA_HepaRG_CYP2E1: Life Technologies and Expression Analysis (LTEA) Assay for CYP2E1 using HepaRG (AID 2283485). Put shortly:
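CYP2E1 transcript measured by Fluidigm qRT-PCR against three housekeeping genes in human HepaRG cells treated 48 h (top 100 uM, half-log steps, 0.5% DMSO vehicle). Gain or loss fitted relative to DMSO baseline.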

Read-out in assay [17]: Cytochrome P450 3A4 (Homo sapiens) (UniProt P08684)
The assay can be described thus: LTEA_HepaRG_CYP3A4: Life Technologies and Expression Analysis (LTEA) Assay for CYP3A4 using HepaRG (AID 2283487). Put shortly: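 In a human hepatic line (HepaRG), duplicate wells were treated 48 h with up to 100 uM chemical in half-log dilutions. Endpoint: CYP3A4 mRNA induction or loss relative to 0.5% DMSO vehicle, by qRT-PCR.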

Read-out in assay [18]: DNA damage-inducible transcript 3 (DDIT3), DDIT3 (gene 1649)
The assay can be described thus: LTEA_HepaRG_DDIT3: Life Technologies and Expression Analysis (LTEA) Assay for DNA damage-inducible transcript 3 (DDIT3) using HepaRG (AID 2283488). Put shortly: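 DDIT3 transcript was quantified by qRT-PCR with ACTB/GAPDH/POLR2A normalization after 48 h chemical treatment of differentiated HepaRG cells in 0.5% DMSO. Dosing was eight-point, half-log, top 100 uM, duplicate wells. Curves fitted bidirectionally versus DMSO.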

Read-out in assay [19]: CYP4A11 (gene 1579)
The assay can be described thus: LTEA_HepaRG_CYP4A11: Life Technologies and Expression Analysis (LTEA) Assay for CYP4A11 using HepaRG (AID 2283486). Put shortly: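 Readout is CYP4A11 mRNA induction or suppression (qRT-PCR, ACTB/GAPDH/POLR2A normalization) in human HepaRG cells after 48 h chemical treatment, concentrations to 100 uM in 0.5% DMSO, fitted bidirectionally against vehicle.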

Read-out in assay [20]: CYP2C9 (gene 1559)
As to the kind of experiment: LTEA_HepaRG_CYP2C9: Life Technologies and Expression Analysis (LTEA) Assay for CYP2C9 using HepaRG (AID 2283484). Put shortly: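 Eight-point concentration-response (highest 100 uM, half-log dilutions) in HepaRG cells for 48 h; CYP2C9 expression by qRT-PCR normalized to ACTB, GAPDH, POLR2A. Bidirectional fit, DMSO baseline.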

Molecules are shown by their SMILES. Calls of active or inactive are those of the source. Rule for the calls: active = hit-call score of the fitted dose curve at least 0.9, where 1 is the maximum; inactive = score below 0.9.

Sequence of Cytochrome P450 3A4 (Homo sapiens) (P08684 whole entry, looked up): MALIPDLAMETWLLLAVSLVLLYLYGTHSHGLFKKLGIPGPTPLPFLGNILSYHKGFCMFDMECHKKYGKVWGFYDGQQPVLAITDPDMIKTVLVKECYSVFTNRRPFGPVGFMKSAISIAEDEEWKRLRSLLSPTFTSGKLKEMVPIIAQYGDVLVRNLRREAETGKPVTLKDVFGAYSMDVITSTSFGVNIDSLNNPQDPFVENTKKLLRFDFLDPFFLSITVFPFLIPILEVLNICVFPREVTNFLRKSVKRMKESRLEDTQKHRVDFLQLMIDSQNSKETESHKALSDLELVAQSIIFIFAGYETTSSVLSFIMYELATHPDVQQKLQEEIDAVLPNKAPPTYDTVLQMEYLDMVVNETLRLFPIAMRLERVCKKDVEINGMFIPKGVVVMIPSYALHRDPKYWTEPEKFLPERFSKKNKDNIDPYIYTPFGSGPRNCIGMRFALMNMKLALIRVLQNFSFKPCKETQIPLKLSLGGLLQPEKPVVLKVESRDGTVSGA
Sequence of Caspase-3 (Homo sapiens) (P42574 whole entry, looked up): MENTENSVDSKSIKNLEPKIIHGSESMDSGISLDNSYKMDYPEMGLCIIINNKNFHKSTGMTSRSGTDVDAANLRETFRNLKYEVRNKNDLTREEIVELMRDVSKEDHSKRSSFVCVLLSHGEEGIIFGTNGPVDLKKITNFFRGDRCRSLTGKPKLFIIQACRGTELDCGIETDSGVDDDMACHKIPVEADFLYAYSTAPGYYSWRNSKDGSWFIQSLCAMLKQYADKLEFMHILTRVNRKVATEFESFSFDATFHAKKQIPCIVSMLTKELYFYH
Sequence of Cytochrome P450 2C19 (Homo sapiens) (P33261 whole entry, looked up): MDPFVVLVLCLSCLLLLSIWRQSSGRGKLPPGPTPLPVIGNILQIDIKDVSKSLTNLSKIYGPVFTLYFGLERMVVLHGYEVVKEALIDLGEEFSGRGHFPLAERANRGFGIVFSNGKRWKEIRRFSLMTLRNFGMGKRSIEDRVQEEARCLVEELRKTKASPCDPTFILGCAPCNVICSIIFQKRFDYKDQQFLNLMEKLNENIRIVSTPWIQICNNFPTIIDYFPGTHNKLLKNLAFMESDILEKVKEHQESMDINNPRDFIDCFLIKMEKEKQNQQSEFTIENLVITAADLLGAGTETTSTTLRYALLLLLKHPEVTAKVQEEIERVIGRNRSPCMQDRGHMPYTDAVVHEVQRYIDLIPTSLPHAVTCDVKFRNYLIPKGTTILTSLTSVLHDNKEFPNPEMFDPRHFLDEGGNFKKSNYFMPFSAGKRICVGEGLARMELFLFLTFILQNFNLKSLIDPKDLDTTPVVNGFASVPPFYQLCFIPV
Sequence of Apoptosis regulator Bcl-2 (Homo sapiens) (P10415 whole entry, looked up): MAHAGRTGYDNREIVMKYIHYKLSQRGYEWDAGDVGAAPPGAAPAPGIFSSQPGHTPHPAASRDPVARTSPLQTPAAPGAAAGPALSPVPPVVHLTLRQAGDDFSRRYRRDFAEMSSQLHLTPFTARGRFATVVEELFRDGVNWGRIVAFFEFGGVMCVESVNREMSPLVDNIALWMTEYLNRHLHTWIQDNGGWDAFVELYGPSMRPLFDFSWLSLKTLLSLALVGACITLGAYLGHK

`CN(C)C(=O)Nc1ccc(Cl)c(Cl)c1`: the compound was classed as inactive in assay [1], in assay [2], in assay [3], in [5], in [6] and in [7]. Besides, the outcome in assay [8], in [9], in [10], in [12], in assay [15] and in [17] was inactive. Further, the compound was classed as inactive in assay [18]. Moreover, the AC50 in [4] was 50 µM (active); in assay [11], 30 µM (active); in assay [13] it was 10.9 µM (active); in assay [14] it was 28.7 µM (active); in assay [16], 63 µM (active).

With `O=C(c1ccccc1)C1CCCCC1`, the compound was called inactive in [1], in assay [2], in assay [3], in [4], in assay [5] and in assay [6]. For the same compound, the compound was called inactive in assay [7], in assay [8], in assay [9], in [10], in assay [11] and in assay [12]. Also, the call in assay [14], in assay [15], in [16], in [19], in assay [17] and in [18] was inactive. For the same compound, the AC50 in [13] is 25 µM (active).

For `CCCOC(=O)c1ccc(C(=O)OCCC)nc1`, the compound was classed as inactive in [1], in assay [2], in [3], in assay [4], in [5] and in assay [6]. Further, the compound was classed as inactive in assay [7], in [8], in assay [9], in assay [10], in [12] and in [13]. In addition, the compound was called inactive in [14], in assay [15], in assay [16] and in [17]. Further, the AC50 in assay [11] is 50 µM (active).

As to `CCCCCCC(C)OC(=O)COc1nc(F)c(Cl)c(N)c1Cl` (stereo unspecified), the outcome in assay [1], in assay [2], in [3], in assay [4], in assay [5] and in assay [6] was inactive. Also, the outcome in assay [7], in assay [9], in assay [10], in assay [11], in [12] and in assay [14] was inactive. The call in assay [15] and in assay [16] was inactive. Also, the AC50 in assay [13] was 50 µM (active).

As for `COC(=O)CSc1cc(N=c2sc(=O)n3n2CCCC3)c(F)cc1Cl`, the result in assay [1], in [2], in assay [3], in [4], in [5] and in assay [6] was inactive. The compound was called inactive in [7], in assay [9], in assay [10], in assay [11], in assay [12] and in assay [15]. The compound was classed as inactive in [20]. In addition, the AC50 is 38.8 µM (active) in assay [13], 24 µM (active) in [14], 50 µM (active) in assay [16] and 13.5 µM (active) in assay [17].

The AC50 is the midpoint of the concentration-response curve, whichever way the signal moves.

(Values after PubChem BioAssay (EPA / NIEHS).)
